Measurements: PubChem BioAssay AID434970 (Sanford-Burnham Center for Chemical Genomics, 2010)
Out of some 11,000 compounds screened, about 310 (2.8%) were called active. Rule as the data show it: active = activity change below about -85%; inactive = the rest. The entries come from a sample that favours actives as a whole.

The compounds below were run on intestinal alkaline phosphatase [Mus musculus] (assay: activators of mouse IAP, confirmation, biochemical, luminescence, single concentration (AID 434970)). Conditions: purified mouse IAP, CDP-Star luminescence, 30 min, at 10 µM; activation factor: measured here: IAP activation factor, stronger effect = higher value; activity change, negative = activation: stronger effect = lower value.

Row | SMILES | activation factor | activity change, negative = activation
1 | Cc1c(C(=O)NCC2COc3ccccc3O2)oc2ccc(S(=O)(=O)N3CCOCC3)cc12 (stereo not drawn) | 1.07 | -6.7% (inactive)
2 | O=C(N/C=C/c1ccccc1)Nc1ccc(Cl)cc1 | 2.71 | -171% (active)
3 | CCN(CC)C(=O)[C@H]1C[C@H](CC(=O)NCCc2ccccn2)C(=O)N2CCc3c([nH]c4cc(-c5ccco5)ccc34)[C@]12C | 1.27 | -27% (inactive)
4 | CCOc1ccccc1N(CC(=O)NC1CCCCC1)S(C)(=O)=O | 0.972 | 2.85% (inactive)
5 | COC(=O)c1ccc(CNC(=O)Cn2cnc3c(NCc4ccccc4)ncnc32)cc1 | 0.989 | 1.05% (inactive)
6 | O=C(Nc1ccc(F)cc1)Nc1ccccc1N1CCCCC1 | 1.58 | -57.8% (inactive)
7 | OCCN1CCN(C(=S)c2ccc(Cl)c(Cl)c2)CC1 | 0.845 | 15.5% (inactive)
8 | CCCc1n[nH]c2c1/C(=N\O)CCC2 | 1.05 | -5.35% (inactive)
9 | O=C(Cc1ccccc1)NNC(=O)Nc1cccc(Cl)c1 | 0.911 | 8.85% (inactive)
10 | CC(NC(=O)c1ccco1)c1ccc2c(c1)OCCO2 (stereo not drawn) | 0.968 | 3.25% (inactive)
11 | FC(F)Oc1ccc(NC(=S)NCc2ccccc2)cc1Cl | 1.34 | -34.3% (inactive)
12 | COc1ccc(N2C(=O)C3CCCN3C2c2ccccc2)cc1Cl (stereo not drawn) | 0.895 | 10.5% (inactive)
13 | COc1ccc(C(CCN2CCOCC2)c2c(OC)cc(OC)c3c(-c4ccccc4)cc(=O)oc23)cc1 (stereo not drawn) | 1.07 | -7.05% (inactive)
14 | CC(=O)c1cccc(NC(=O)NC2CC3CCCC(C2)N3CC(C)C)c1 (stereo not drawn) | 1.22 | -21.6% (inactive)
15 | COc1ccc(CNC(=O)Cn2cnc3c(NCc4ccccc4)ncnc32)cc1 | 1.01 | -0.55% (inactive)
16 | COc1ccc(-c2noc(CCC(=O)N3CCN(c4ccc(C(F)(F)F)cc4)CC3)n2)cc1 | 1.05 | -4.65% (inactive)
17 | CCc1nnc(NC(=O)C2CCCN2C(=O)Nc2ccccc2OC)s1 (stereo not drawn) | 1.12 | -12.2% (inactive)
18 | COc1ccc(Cl)cc1NC(=S)NCCC(c1ccccc1)c1ccccc1 | 2.07 | -107% (active)
19 | CCCCCCCCCCCC(=O)NC(C(=O)OCC)C(O)c1cccc([N+](=O)[O-])c1 (stereo not drawn) | 1.03 | -2.65% (inactive)
20 | O=C(Nc1ccccc1)Nc1cccc(Cl)c1 | 2.11 | -111% (active)
21 | C[C@H](CO)N1C[C@H](C)[C@@H](CN(C)S(C)(=O)=O)Oc2ccc(NC(=O)Nc3ccc(C(F)(F)F)cc3)cc2C1=O | 1.83 | -83.2% (inactive)
22 | CCN(CC)CCCNC(=O)C1c2cc(OC)c(OC)cc2C(=O)N(C)C1c1cccs1 (stereo not drawn) | 1.04 | -4.25% (inactive)
23 | O=C(Nc1ccc(S(=O)(=O)N2CCOCC2)cc1)C1CCCCC1 | 0.984 | 1.6% (inactive)
24 | Cc1cnc(-c2nnc(N(C)C(=O)C3CCOC3)s2)cn1 (stereo not drawn) | 0.996 | 0.45% (inactive)
25 | COc1ccc(-n2ncc3c(=O)n(CC(=O)N4c5ccccc5CC4C)cnc32)cc1 (stereo not drawn) | 1 | -0.2% (inactive)

Row | SMILES | activation factor | activity change, negative = activation
26 | C1=C[C@H]2CC[C@@H]1N(c1ccccc1)O2 | 0.976 | 2.4% (inactive)
27 | COCC(=O)NC1CC2CCCC(C1)N2Cc1ccccc1 (stereo not drawn) | 1.08 | -8.2% (inactive)
28 | Cc1cc(C(=O)CSc2nnc(-c3cccc(F)c3)n2N)c(C)n1Cc1ccc2c(c1)OCO2 | 0.849 | 15.2% (inactive)
29 | CCc1ccc(NC(=S)NC2CC3CCCC(C2)N3Cc2cccs2)cc1 (stereo not drawn) | 1.88 | -87.8% (inactive)
30 | CN1CCN(C(CNS(=O)(=O)c2ccc(F)cc2)c2cccnc2)CC1 (stereo not drawn) | 1.1 | -10.1% (inactive)
31 | O=C(O)[C@H]1CC=C[C@H]2CCN(Cc3ccc(Cl)c(Cl)c3)C(=O)[C@@H]12 | 1.05 | -5.25% (inactive)
32 | COc1ccc(CNC(=O)C[C@H]2C[C@H](C(=O)N3CCOCC3)[C@@]3(CCC4CCCC4)c4[nH]c5cc(CCC(=O)N(C)C)ccc5c4CCN3C2=O)cc1OC | 1.07 | -6.85% (inactive)
33 | COc1ccc(Cl)cc1C(=O)Nc1ccc2c(c1)OCO2 | 1.1 | -10.2% (inactive)
34 | O=C(Nc1ccccc1)c1ccc(S(=O)(=O)N2CCOCC2)cc1 | 1.01 | -1.35% (inactive)
35 | C[C@H](CO)N1C[C@H](C)[C@@H](CN(C)S(=O)(=O)c2cccs2)Oc2ccc(NC(=O)Nc3ccc4c(c3)OCO4)cc2C1=O | 1.88 | -87.5% (inactive)
36 | CN(c1ccccc1C(=O)NCc1ccccn1)S(C)(=O)=O | 1.03 | -3.4% (inactive)
37 | CC(NC(=O)Nc1ccc(Cl)c(Cl)c1)C(c1ccccc1)N1CCOCC1 (stereo not drawn) | 3.21 | -221% (active)
38 | C#CCOCCOCCOCCNc1nc(N2CCN(C(=O)CCCCCCCCCCNC(=O)[C@H]([C@@H](C)CC)n3cc(CCCCCN)nn3)CC2)nc(N2CCN(C(=O)CCCCCCCCCCNC(=O)[C@@H]([C@H](C)CC)n3cc(CCCCCN)nn3)CC2)n1 | 6.79 | -579% (active)
39 | CCOC(=O)c1ccc(N2CCN(c3ccccc3F)CC2)c(NC(=O)Nc2cccc(OC)c2)c1 | 4.62 | -362% (active)
40 | NC(=O)CSc1nnc(-c2ccncc2)n1CCc1ccccc1 | 1.05 | -5.05% (inactive)
41 | C[C@H](CO)N1C[C@H](C)[C@@H](CN(C)S(=O)(=O)c2cccs2)Oc2ccc(NC(=O)NC3CCCCC3)cc2C1=O | 2.6 | -160% (active)
42 | CCN(CC)c1nc(N)c2c(N)n(-c3ccccc3C)c(=S)c(C#N)c2c1C#N | 0.823 | 17.8% (inactive)
43 | CC(C)(C)c1n[nH]c(=S)n(N)c1=O | 1.04 | -4.25% (inactive)
44 | S=C(NCCN(C1CCCCC1)C1CCCC1)Nc1cccc(Cl)c1 | 1.69 | -68.5% (inactive)
45 | COc1ccccc1[C@H]1C(c2ccccc2)=NN(c2ccccc2)[C@@H]1CO | 1.99 | -99.2% (active)
46 | O=C(NCC1CCN(Cc2cccc(Cl)c2)CC1)Nc1ccc(Cl)cc1 | 1.9 | -89.5% (inactive)
47 | CCOC(=O)c1cccc(NC(=O)Nc2cc(OC)ccc2OC)c1 | 1.69 | -68.8% (inactive)
48 | Fc1cc(NC(=S)NCc2ccc(CNC(=S)Nc3ccc(Cl)c(F)c3)cc2)ccc1Cl | 1.44 | -44.1% (inactive)
49 | NC(=O)c1c(NC(=O)CSc2nnc(-c3ccco3)n2-c2ccccc2)sc2c1CCC2 | 0.759 | 24.1% (inactive)
